# Values without a mark were called inactive. The source made the active and inactive calls.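 The calls were made as follows: active = thallium flux through the channel raised or lowered by more than 3 SD from vehicle-only wells, actives on both sides; inactive = the rest.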
# Columns and labels:
# Assay in all cases: BK channel mutant inhibitors and activators – cell-based, U2OS BacMam, thallium flux, beta subunits, selectivity assay, profiling panel (AID 1259406);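 also: initial slope of Thallos dye fluorescence rise after thallium is added; log ratio against the mean of 0.3% DMSO vehicle wells on the same plate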
# F380Y = details: U2OS BacMam BK variants, at 30 µM
# F380Y/beta1 = details: U2OS BacMam BK variants, at 30 µM
# F380Y/beta2Delta = details: U2OS BacMam BK variants, at 30 µM
# F380Y/beta4 = details: U2OS BacMam BK variants, at 30 µM
# [1] = target: Calcium-activated potassium channel subunit alpha-1 (Homo sapiens) + Leucine-rich repeat-containing protein 26 (Homo sapiens) (UniProt Q12791+Q2I0M4); details: U2OS BacMam BK variants, F380Y/Slo1WT/gamma1, at 30 µM
# Calcium-activated potassium channel subunit alpha-1 (Homo sapiens) + Leucine-rich repeat-containing protein 26 (Homo sapiens), sequence (Q2I0M4 whole entry, looked up, one chain of several): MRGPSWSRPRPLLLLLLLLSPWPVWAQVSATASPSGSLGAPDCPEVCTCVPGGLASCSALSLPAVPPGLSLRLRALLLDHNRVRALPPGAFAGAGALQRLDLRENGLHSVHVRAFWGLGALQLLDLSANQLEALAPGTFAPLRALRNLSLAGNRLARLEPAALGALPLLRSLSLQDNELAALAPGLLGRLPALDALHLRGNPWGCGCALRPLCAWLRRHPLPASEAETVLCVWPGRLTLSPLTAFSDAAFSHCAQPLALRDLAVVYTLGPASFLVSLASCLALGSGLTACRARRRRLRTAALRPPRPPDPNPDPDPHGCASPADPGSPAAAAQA
# R275C = details: U2OS BacMam BK variants, at 30 µM
# R275C/beta1 = details: U2OS BacMam BK variants, at 30 µM
# R275C/beta2Delta = details: U2OS BacMam BK variants, at 30 µM
# R275C/beta4 = details: U2OS BacMam BK variants, at 30 µM
# R275C/Slo1WT/beta2 = details: U2OS BacMam BK variants, at 30 µM
Structure (SMILES),log fold change Tl+ flux (F380Y),log fold change Tl+ flux (F380Y/beta1),log fold change Tl+ flux (F380Y/beta2Delta),log fold change Tl+ flux (F380Y/beta4),log fold change Tl+ flux [1],log fold change Tl+ flux (R275C),log fold change Tl+ flux (R275C/beta1),log fold change Tl+ flux (R275C/beta2Delta),log fold change Tl+ flux (R275C/beta4),log fold change Tl+ flux (R275C/Slo1WT/beta2)
COC(=O)C(C#N)=CN(C)C,0.0153,0.000638,0.00933,0.0217,-0.0293,0.0113,0.0127,0.0244,-0.00979,-0.0171
COC(=O)c1ccc(C=Cc2cccc(Cl)c2)s1,-0.0764,-0.0156,-0.00709,-0.264 (active),-0.421 (active),-0.198 (active),-0.192 (active),-0.00722,-0.0416,-0.104 (active)
Cc1noc(C=Cc2sccc2C2OCCO2)c1[N+](=O)[O-],0.00373,0.00792,-0.0403,-0.0687,-0.0936,0.00445,-0.0604,-0.0701,-0.00776,-0.000775
Fc1cccc(Cl)c1CSc1nccn1-c1cccnc1,0.00886,0.00855,0.00345,0.0175,0.00834,0.0131,0.0289,0.0125,0.0207,0.0418
CC1(C)CCc2cc(C=NNC(=O)c3cccc(Cl)c3Cl)ccc2O1,-0.00742,0.0223,-0.00817,0.0599,0.0181,-0.00408,0.0163,-0.000312,-0.0646,0.00986
COc1cccc(C=NNC(=O)C2CCCN(C(=S)NNC3CC4C=CC3C4)CC2)c1O (stereo not given),0.0111,-0.0549,-0.0296,0.0197,0.0309,-0.00837,0.0189,-0.0281,-0.00446,0.00307
COC(=O)c1cncc(Br)c1,-0.0118,0.012,0.0106,-0.0443,-0.0357,-0.0441,-0.0547,-0.0215,-0.021,-0.0413
O=C(Nc1ccc(-n2ccc(C(F)(F)F)n2)cc1)C1=Cc2cc(Cl)ccc2OC1,0.0274,-0.019,0.0253,-0.0159,-0.106,-0.0271,-0.0315,0.035,-0.0139,-0.0341
CCc1ccc(C(=O)Nc2cccc(S(N)(=O)=O)c2)cc1,-0.0133,-0.00607,-0.0279,0.0112,0.028,-0.00467,-0.00416,-0.0306,0.0218,0.0201
Cc1cc(C)c2cc(C(=O)Nc3ccccc3SCc3cccc(Cl)c3F)[nH]c2c1,0.0408,0.0143,0.00341,-0.00891,-0.00142,0.000963,0.041,0.02,0.00151,0.025
O=C(NNC(=O)c1ccc2nonc2c1)c1cccc(C(F)(F)F)c1,0.0115,0.037,0.0509,0.00874,-0.0024,0.0381,0.0483,0.036,0.0129,-0.0326
C=CCNC(SC)=C(C#N)C(N)=O,-0.000365,-0.02,0.0377,-0.0612,0.0338,-0.0174,-0.038,0.00669,-0.0131,-0.00229
O=S(=O)(Cc1nc(C=Cc2cc(C(F)(F)F)cc(C(F)(F)F)c2)no1)c1ccc(Cl)cc1,-0.0307,0.0685,0.000486,-0.0134,0.00425,0.0144,0.0543,0.0281,-0.0177,0.00318

# Source: PubChem BioAssay
